Compound activity (PubChem)
Rows were chosen to be rich in hits. Some 3.4% of all compounds tested hit in one or more screens of this group.
GPR151 activ = activates the human receptor GPR151; activation, % at 11.2 µM; 1% of 650,000 active; AID 1508602; Q8TDV0; PathHunter beta-arrestin GPR151 cells, luminescence; in the data active = activation above about 4.9%;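 also: 0% = median of compound wells and 100% = cells with positive control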
TEAD-YAP block = TEAD-YAP interaction inhibition; inhibition, % at 9.12 µM; 1.4% of 640,000 active; HEK-TIYL cells, TEAD-Gal4/YAP UAS-luciferase luminescence; in the data active = inhibition above about 32%;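 also: 0% = median of test compound wells and 100% = reference inhibitor wells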
FBW7 activator = human FBW7 E3 ligase activation, primary screen. Q969H0. AlphaScreen FBW7–phospho-cyclin E peptide binding, activator screen. normalized activity (activation), % at 26.1 µM. 0.13% of 650,000 active; in the data active = normalized activity above about 1.9%;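 also: purified mutant Fbw7 with reduced substrate affinity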
MITF primary = inhibitors of human MITF | O75030 | AlphaScreen MITF homodimerization, bead proximity signal | inhibition, % at 2.6 µM | 0.91% of 650,000 active | AID 1259374; in the data active = inhibition above about 50%;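 also: 0% = vehicle wells with protein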
Target sequence (O75030 whole entry, looked up): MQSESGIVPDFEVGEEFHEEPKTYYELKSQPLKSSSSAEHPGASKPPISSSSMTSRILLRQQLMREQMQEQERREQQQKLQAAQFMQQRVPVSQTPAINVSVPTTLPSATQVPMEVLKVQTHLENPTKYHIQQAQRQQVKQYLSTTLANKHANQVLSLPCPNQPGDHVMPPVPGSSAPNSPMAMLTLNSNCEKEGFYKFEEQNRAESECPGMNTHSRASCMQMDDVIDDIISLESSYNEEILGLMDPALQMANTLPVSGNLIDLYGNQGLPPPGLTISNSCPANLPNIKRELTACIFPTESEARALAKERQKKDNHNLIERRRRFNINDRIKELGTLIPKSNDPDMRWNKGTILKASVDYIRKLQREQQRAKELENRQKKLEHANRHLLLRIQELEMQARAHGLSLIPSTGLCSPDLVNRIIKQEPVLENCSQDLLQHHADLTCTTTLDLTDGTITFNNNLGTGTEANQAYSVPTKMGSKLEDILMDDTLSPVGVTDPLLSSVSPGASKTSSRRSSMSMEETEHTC
Starred values were filed as active, the others as inactive.

SMILES	GPR151 activ	TEAD-YAP block	FBW7 activator	MITF primary
Oc1ccccc1/C=N\Nc1ncc(F)c(N2CCOCC2)n1	0.1	-27.1	-0.6	87.6*
CO[C@H]1[C@H](NC(=O)Cc2ccccc2)c2ccccc2C12CCN(C(=O)CCC(C)=O)CC2	0.3	12.9	-0.1	5.2
CCCC(=O)NC(c1ccccc1Cl)c1ccc2cccnc2c1O (stereo unspecified)	0.9	94.9*	-1.4	52.7*
Cc1cc(Cl)ccc1OCCn1cncn1	-0.3	-0.2	0.0	-0.6
COCCCn1c(C)cc(C(=O)CSc2ncnc3sccc23)c1C	0.2	43.3*	-0.4	13.6
O=C(Nc1cccc(C(F)(F)F)c1)c1cccc(Cl)c1Cl	-0.2	-12.4	1.2	25.0
Cn1c(=O)c2c(ncn2CC(=O)NC2CCCCCCC2)n(C)c1=O	0.1	4.0	0.5	4.0
Nc1nonc1-c1nc2ccccc2n1CC(=O)Nc1ccccc1C(F)(F)F	-1.1	34.2*	-0.1	2.7
O=C(CCCCCN1C(=O)c2cccc([N+](=O)[O-])c2C1=O)Nc1cccc(Cl)c1	-0.9	3.8	0.2	9.8
O=C(O)c1cc(C(=O)O)n(Cc2ccc(Cl)cc2Cl)n1	-0.5	-3.5	0.2	-18.2
CCCOc1ccc(C2NC(=O)NC(C)=C2C(=O)OC2CCCC2)cc1 (stereo unspecified)	-0.6	55.6*	0.0	-7.8
CCCCOc1c(Br)cc(C2NC(=O)NC(C)=C2C(=O)OC)cc1OC (stereo unspecified)	1.4	35.0*	0.2	9.3
NC1=NC2(CCCCCC2)n2c(nc3ccccc32)N1	-1.3	78.0*	-0.2	3.6
CS(=O)(=O)N(CC(=O)Nc1ccc(OCc2ccccc2)cc1)C1CCCCC1	0.1	8.5	-0.1	15.2
Cc1ccc(-n2nc3c(c2NC(=O)c2c(F)cccc2F)CS(=O)(=O)C3)cc1	-1.4	3.0	0.8	10.9
O=C1OC(OC(=O)c2ccccc2)C(Nc2cccc(O)c2)=C1Cl (stereo unspecified)	-1.0	1.7	2.4*	11.2
CC[C@@]1([C@@H]2O[C@@H]([C@H]3O[C@@](O)(CO)[C@H](C)C[C@@H]3C)C[C@@H]2C)CC[C@H]([C@]2(C)CC[C@]3(C[C@H](O)[C@@H](C)[C@@H]([C@@H](C)[C@@H](OC)[C@H](C)C(=O)O)O3)O2)O1	0.1	78.7*	0.5	16.4
CC(=O)C(C)Sc1nc2c(c(=O)n(C)c(=O)n2C)n1Cc1ccc(F)cc1 (stereo unspecified)	3.5	4.2	0.1	-1.1
CCCOC(=O)c1cccc(NC(=O)COc2ccccc2Br)c1	-0.3	50.4*	0.2	6.6
COc1ccc(-c2ccc(C)c(NC(=O)Cc3ccc(OC)c(OC)c3)c2)nn1	0.1	63.9*	1.2	9.8
CCCOc1cn(-c2ccc(F)cc2)nc1C(=O)Nc1ccccc1	0.5	12.5	0.1	1.6
COc1ccccc1OCCn1cc(C(=S)N2CCOCC2)c2ccccc21	-0.3	-5.2	-0.2	15.4
COc1ccc(CNC(=O)Cc2nn(C)c(=O)c3ccccc23)cc1	0.4	37.7*	0.1	6.7
COc1ccc(C(=O)c2sc3nc4c(cc3c2N)C(=O)CCC4)cc1	2.0	-3.5	-0.1	-12.3
CCN=C1S/C(=C\c2ccc(-c3cccc(C(=O)O)c3)o2)C(=O)N1CC	0.8	33.6*	0.1	8.3
SMILES	GPR151 activ	TEAD-YAP block	FBW7 activator	MITF primary
CCOC(=O)c1[nH]c2ccc(OC)cc2c1NC(=S)N1CCOCC1	1.5	-20.6	0.1	-7.9
CC(=O)Oc1ccc(N2C(=O)c3cccnc3C2=O)cc1	0.3	-6.5	-1.6	37.5
COc1ccc(Cl)cc1NC(=O)CN1CCN(C)CC1	0.3	5.0	-0.1	12.0
CCCCN1C=CC(=C2C(=O)c3ccccc3C2=O)C=C1	-8.1	96.1*	0.7	18.4
O=C(CCN1Cc2ccccc2OC(c2ccccc2)C1)NCc1cn2c(n1)SCC2 (stereo unspecified)	-0.9	-1.9	-0.2	8.2
COc1ccc(CCNc2cc(-c3ccccc3)ncn2)cc1	-0.1	-4.6	1.9*	4.9
O=C(Nc1cccc2ccccc12)c1cc2nc(-c3ccc(Cl)cc3)cc(C(F)(F)F)n2n1	0.0	3.7	0.2	5.3
CCN(CC)S(=O)(=O)c1cc(C(=O)Oc2cccc(NC(=O)c3ccc(Br)cc3)c2)ccc1C	0.0	19.7	-0.1	-6.5
Cc1ccc(S(=O)(=O)N2CCCCC2CCNC(=O)C(=O)NCc2ccccc2)cc1 (stereo unspecified)	1.1	45.7*	0.3	3.3
COc1cccc(C2=NN3C(C2)c2cc(Cl)ccc2OC3c2cc(OC)ccc2OC)c1 (stereo unspecified)	-1.1	-60.7	0.0	-3.9
COc1cc(/C=N/O)cc(OC)c1OC	0.2	4.1	0.0	14.5
Nc1ccc(Oc2ccc3c(c2)C(=O)N(c2cccc(N)c2)C3=O)cc1	0.5	-27.1	3.4*	10.1
CCN(CC)CCn1c(=O)n(C)c(=O)c2[nH]cnc21	-1.0	14.4	0.6	1.7
CCOc1cc(CN2CCN(Cc3ccc(F)cc3)CC2)ccc1OC	4.3	-4.7	-0.1	33.8
O=C(NCc1ccncc1)c1ccc(OC2CCN(Cc3cc4ccccc4o3)CC2)cc1	2.9	44.9*	-0.1	2.6
CCCn1ccc2c(OCC(=O)Nc3ccc(OC)c(OC)c3)cccc2c1=O	0.2	37.8*	0.0	14.7
O=C(CSc1nnc(-c2cccnc2)o1)c1ccc2ccccc2c1	-0.3	-2.2	0.0	0.4
Cc1ccc2nc(N3CCN(C=O)CC3)nc(-c3ccccc3)c2c1	-0.3	7.4	2.1*	-4.5
Nc1nonc1C(=O)N/N=C/c1ccccc1O	-3.0	2.5	-0.3	62.6*
Oc1c(C(c2ccccn2)N2CCCC2)cc(Cl)c2cccnc12 (stereo unspecified)	-0.9	29.0	0.4	78.9*
Cc1ccc(/C=C2/SC(=S)N(c3ccc(O)c(C(=O)O)c3)C2=O)o1	-0.8	-1.5	-0.2	82.8*
CCN(CC(=O)Nc1ccc(C(F)(F)F)cc1)S(=O)(=O)c1ccc2ccccc2c1	-0.8	13.0	0.0	-4.0
Cn1nc(CC(=O)Nc2c(F)cccc2F)c2ccccc2c1=O	0.2	41.1*	-0.1	13.0
O=C(Nc1ccc2c(c1)OCO2)c1cc2nc(-c3ccc(Cl)c(Cl)c3)cc(C(F)(F)F)n2n1	-1.8	1.2	0.0	0.8
CC(=O)C1=C(O)C(=O)N(CCCNCCO)C1c1cccc(F)c1 (stereo unspecified)	1.3	2.8	0.1	-2.7
SMILES	GPR151 activ	TEAD-YAP block	FBW7 activator	MITF primary
CCOc1ccc(-n2c(-c3ccccc3)c[n+]3c2CCC3)cc1	-0.1	49.0*	0.0	0.7
Cc1ccc(-c2nnc(Cc3ccc([N+](=O)[O-])cc3)o2)cc1	-0.6	60.9*	0.3	21.9
CN(C)c1ccc(/C=N/NC(=O)Cc2cc(=O)[nH][nH]2)cc1	0.0	11.5	0.6	5.9
Cn1c(COc2ccc(Cl)cc2)nnc1SCC(=O)NC(C)(C)C	-0.7	-2.3	0.1	-2.5
NS(=O)(=O)c1ccc(CNC(=S)Nc2ccc(Br)cc2Cl)cc1	3.7	-5.7	0.2	7.5
CCN1CCN(CC(O)COCc2ccc3c(c2)OCO3)CC1 (stereo unspecified)	0.1	5.3	0.2	11.2
Cc1cc(C)cc(NC(=O)c2ccc3c(=O)n(-c4ccccc4)c(SCc4cccc([N+](=O)[O-])c4)nc3c2)c1	-0.3	4.3	0.1	-1.2
